Source: PubChem BioAssay (National Center for Advancing Translational Sciences (NCATS))
Rows were chosen to be rich in hits. Some 19% of all compounds tested hit in one or more screens of this group.
ELG1 DNA repair = inhibitors of ELG1-dependent DNA repair in HEK293T cells; HEK293T ELG1-luciferase reporter, luminescence, 16 h; DNA damage induced by 5-fluorouridine; Potency, µM (doses to about 46.1 µM), inactives show at the highest dose activity change, negative = inhibition, actives largely listed as inhibitors; actives 2.3% (n = 330,000); also: potency is read from the fitted curve at half-maximal effect; nearly all actives have a fitted effect of over 55% in size
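Reporter activity after DNA damage by 5-fluorouridine is monitored. Compound-treated cells incubate 16 hr at 37 °C, then ONE-Glo is added for 30 min before luminescence reading.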
IL-1B inflam inh = blocks inflammasome-driven IL-1 beta release; THP-1 LPS/ATP IL-1B secretion, AlphaLISA, 16 h; stronger effect = lower value; activity change, % at 57.5 µM; actives 4.7% (n = 360,000); in the data active = activity change below about -50%; inconclusive = mostly about -30% to -49%
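Secreted IL-1B measured by AlphaLISA bead assay after 16 h compound exposure of THP-1 cells; compounds (final up to 57.5 uM) added 1 h before LPS (250 ng/mL) and ATP (1.25 mM) stimulation; lower signal means less secretion.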
HT1080 IDH1KD tx = kills HT-1080 cells with IDH1 knockdown; HT-1080 IDH1 knockdown viability, ATP luminescence, 48 h; Potency, µM (highest dose often 46.1 µM), for the others: top-dose activity, negative = toxicity, most hits filed as cytotoxic; actives 2% (n = 360,000);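 also: potency is read from the fitted curve at half-maximal effect; 0% = DMSO wells and -100% = cell-free medium wells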
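CellTiter-Glo luminescence after 48 h compound exposure at 37 degrees C of IDH1-knockdown HT-1080 cells in 5% FBS RPMI. %Activity scaled between DMSO wells and cell-free media wells, with curves fitted and assigned curve classes.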
TDP1 cell CPT = growth inhibition of DT40 Tdp1-/-;hTDP1 cells with camptothecin (screen for TDP1 inhibitors) | actives 12% (n = 420,000) | Potency, µM (series often up to 46.2 µM), without a hit: top-dose activity change, negative = growth inhibition, usual class: inhibitors | chicken DT40 Tdp1-/-;hTDP1 cells + 20 nM CPT, ATP luminescence, 48 h; also: potency is read from the fitted curve at half-maximal effect; nearly all actives have a fitted effect of over 55% in size
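Chicken DT40 Tdp1-/- cells stably complemented with human TDP1 were seeded at 400 cells/well in medium containing 20 nM camptothecin, exposed to pin-transferred compounds, and grown at 37 °C for at least 48 hr. Viability was read as ATP luminescence.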
HT1080-NT tox = kills 2HG-producing HT-1080-NT fibrosarcoma cells; Potency, µM (series often up to 46.1 µM), without a hit: top-dose activity, negative = less viability, usual class: cytotoxic; actives 1.6% (n = 360,000); HT-1080-NT fibrosarcoma viability, CellTiter-Glo ATP luminescence, 48 h; AID 686970;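 also: NT is the 2HG producing partner of a matched IDH1 knockdown line; potency is read from the fitted curve at half-maximal effect; 0% = DMSO-treated cells and -100% = media-only wells without cells; nearly all actives have a fitted effect of over 55% in size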
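HT-1080-NT; 750 cells/well; 5% FBS RPMI; 48 h compound, 37 degrees C; CellTiter-Glo luminescence; curve fitting and curve-class assignment.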
TDP1 cell noCPT = qHTS for Inhibitors of human tyrosyl-DNA phosphodiesterase 1 (TDP1): qHTS in cells in absence of CPT. DT40 Tdp1-/- hTDP1 cells, no CPT, ATP luminescence, 48 h. Potency, µM (titrated, usually from 46.2 µM), for the others: at the highest dose activity change, negative = growth inhibition, hits mostly inhibitors. actives 15% (n = 420,000); also: potency is read from the fitted curve at half-maximal effect; nearly all actives have a fitted effect of over 55% in size
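Luminescent ATP content (CellTiter-Glo) served as the growth readout. Knockout chicken DT40 cells expressing human TDP1 were exposed to compounds without camptothecin for a minimum 48 hr at 37 °C.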
Numbers without * were called inactive; i = inactive; ? = inconclusive; . = no result shown; ! = not confirmed by another sample. Unless noted, calls follow the shape of the dose curve; as a rule, active = well fitted curve in the direction sought with a large enough effect; inconclusive = small, poorly fitted or top-dose-only effect, or another doubt; inactive = no such curve, though single readings can be large; an effect the other way counts as inactive or inconclusive. Unless noted, % is scaled to controls: 0 for no effect and ±100 for the full control effect.

SMILES	ELG1 DNA repair	IL-1B inflam inh	HT1080 IDH1KD tx	TDP1 cell CPT	HT1080-NT tox	TDP1 cell noCPT
COC(C[C@H]1O[C@H]1[C@H](O)[C@H](C)OCc1ccccc1)OC	13%	12	7%	2%	7%	0%
CCOc1ccc(C(=O)N2CCCC(c3nc(-c4ccc(C)o4)no3)C2)cc1 (configuration not stated)	?	13	6%	-20%	-3%	-8%
Cc1ccc(C(=O)N2CCC(C(=O)NCc3ccco3)CC2)cc1	2%	-9	6%	-13%	5%	-15%
CCCOc1ccc(/C=N/Nc2ccccc2[N+](=O)[O-])c(O)c1	?	-8	?	10µM*	-29%	12µM*
Cc1ccc(S(=O)(=O)/N=C(/Nc2cccc3ccccc23)c2ccc(F)cc2)cc1	-22%	?	?	?	?	?
Nc1c(C(=O)NCc2ccco2)c2nc3ccccc3nc2n1CCc1ccc(F)cc1	?	-116*	?	21µM*	?	18µM*
Cc1ccc(NC(=O)CSc2nc(-c3cccs3)nc3cc(=O)[nH]n23)cc1	.	.	.	3%	.	2%
O=C(C1=C[C@H](C2CCCCC2)C[C@H](OCc2ccc(CO)cc2)O1)N1CCN(Cc2ccccc2)CC1	?	0	?	18µM*	?	18µM*
CN1/C(=C\C(=O)COC(=O)c2ccco2)C(C)(C)c2ccccc21	7%	23	6%	?	-1%	?
O=C(CSc1n[nH]c(-c2ccncc2)n1)Nc1ccc(F)cc1	-1%	54	9%	-5%	?	-20%
CC(C)(C)C(=O)OCOP(=O)(COCCn1cnc2c(N)ncnc21)OCOC(=O)C(C)(C)C	.	.	.	-26%	.	-25%
Cc1cc(C)n(C(=O)CN(C)S(=O)(=O)c2ccc([N+](=O)[O-])cc2)n1	9%	-11	-1%	-10%	3%	2%
O=C1c2ccccc2C(=O)C12OC2c1ccc(Cl)cc1Cl (configuration not stated)	-11%	-101*	?	5.2µM*	21µM*	9.2µM*
N#Cc1cccc(NC(=O)C2CCN(c3ncccn3)CC2)c1	.	.	.	-16%	.	3%
CCOC(=O)Nc1ccc2c(c1)N(C(=O)CN)c1ccccc1CC2	1%	-63*	0%	?	-11%	?
Cc1nc2ccccc2nc1-c1csc(-c2ccccc2)n1	.	.	.	13µM*	.	11µM*
CCc1nnc2c(Nc3ccccc3Br)nc3ccccc3n12	.	.	.	-28%	.	?
Cc1csc(NC(=O)C2(C)CCN2C(=O)C(C)C)c1C#N (configuration not stated)	.	50	1%	8.2µM*	1%	8.2µM*
CCOC(=O)c1noc2nc(C)n(CC(=O)NC(C)CC)c(=O)c12 (configuration not stated)	.	.	.	-9%	.	?
CCc1cc(C(=O)N2CCN(S(=O)(=O)c3cc(C)ccc3C)CC2)sc1C	?	0	-13%	?	-1%	-20%
Cc1ccc(S(=O)(=O)N2CCN(C(=O)COC(=O)/C=C/c3cccc([N+](=O)[O-])c3)CC2)c(C)c1	.	-9	-2%	9.2µM*	13%	16µM*
O=C(/C=C/c1ccco1)Nc1cccc(S(=O)(=O)N2CCOCC2)c1	16%	-6	?	-9%	22%	-13%
CN(C(=O)COC(=O)CSc1ccc(C(N)=O)cc1[N+](=O)[O-])C1CCCCC1	13%	10	6%	8%	1%	0%
COCCCNC(=O)CC1C[C@H](C(=O)N2CCOCC2)[C@@]2(C)c3[nH]c4ccc(OC)cc4c3CCN2C1=O (some centres not stated)	18%	11	4%	?	7%	-4%
Nc1ccccc1NC(=O)c1ccccc1	?	87	-13%	21µM*	-3%	18µM*
SMILES	ELG1 DNA repair	IL-1B inflam inh	HT1080 IDH1KD tx	TDP1 cell CPT	HT1080-NT tox	TDP1 cell noCPT
COc1ccc(CN2[C@@H](CC(=O)O)c3ccccc3S2(=O)=O)cc1	.	0	-1%	?	11%	2.8µM*!
CCOC(=O)Nc1ccc2c(c1)N(C(=O)CCN(C)C)c1ccccc1CC2	12%	-69*	-8%	-13%	-4%	-5%
COc1ccc(S(=O)(=O)NCc2ccncc2)cc1OC	7.3µM*	0	-4%	13µM*	6%	14µM*
COc1ccc(Cl)cc1NC(=O)CN(C)C(=O)c1ccc(N2CCCCC2)c([N+](=O)[O-])c1	?	-14	-17%	9.2µM*	-13%	16µM*
COC(=O)c1ccccc1NC(=O)CN(C)S(=O)(=O)c1ccc(OC)cc1	?	20	6%	?	9%	?
COc1ccc(-n2c(N)c(C(=O)NCc3ccco3)c3nc4ccccc4nc32)cc1OC	6.5µM*	3	-15%	?	-8%	?
CC(NC(=O)CCc1nnc(-c2ccc(-c3ccccc3)cc2)o1)c1nc2ccccc2[nH]1 (configuration not stated)	?	?	-21%	18µM*	-20%	16µM*
COc1ccc(S(=O)Cc2ccc(C(=O)N3CCN(c4cccc(C)c4C)CC3)o2)cc1 (configuration not stated)	?	5	10%	0.58µM*	16%	0.92µM*
CC(C)(C)CNC(=O)[C@]1(C)CCC[C@@]2(C)C3CC[C@@]4(C)C[C@]3(CCC21)CC4=O (some centres not stated)	-14%	41	-13%	?	0%	23µM*
CN(C)C(=O)NC(Nc1ccc(Cl)cc1Cl)C(Cl)(Cl)Cl (configuration not stated)	2%	-5	-23%	?	?	18µM*
CCN1C(=O)CS/C1=N\S(=O)(=O)c1ccccc1	12%	1	10%	-20%	6%	-6%
O=C(NCC1(c2ccccc2)CCCC1)C(=O)NCC1(c2ccccc2)CCCC1	2%	0	7%	-1%	12%	-30%
CC(=O)c1ccc(S(=O)(=O)Nc2ccc(-c3cn4c(C)csc4n3)cc2)cc1	.	.	.	3%	.	0%
Cc1cc(C)c2c(=O)n3c(nc2c1)C(CC(C)C)NC(=O)c1cccnc1-3 (configuration not stated)	.	-3	-5%	?	-5%	23µM*
